Screens (PubChem BioAssay)
PostGolgi yeast – growth inhibition of a yeast mutant, post-Golgi transport screen | post-Golgi transport phenotypic cell assay | inhibition, % at 10 µM | actives 0.9% (n = 98,000) | AID 739;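 note: yeast cells grown in 1536-well plates; yeast grown about 18 h at 30C before absorbance read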
Cav3 T inh – blocks human Cav3.2 T-type calcium channel; Cav3.2-expressing cells, Fluo-4 calcium fluorescence FDSS; active compounds read low; actives 4% (n = 100,000); B-score at 10 µM; O95180;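 active = single-dose well whose peak fluorescence ratio is a statistical outlier from its plate by either plate-standardised score or position-corrected B-score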
PostGolgi ctrl – yeast control strain growth, post-Golgi counter-screen; inhibition, % at 10 µM; actives 5% (n = 98,000); efflux-deficient yeast background strain, growth absorbance A615, 16 h
PLAP act – activates human placental alkaline phosphatase; activation fold at 20 µM; actives 1.2% (n = 96,000); purified PLAP enzyme, luminescent substrate read-out; active compounds read high; AID 696; in the data active = activation fold above about 2
hDAT+cocaine – human DAT dopamine uptake with cocaine, either direction. B-score at 10 µM. Q01959. LLC-PK1 hDAT cells, [14C]-dopamine uptake with cocaine IC80; actives deviate in either direction. actives 1.3% (n = 110,000);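 active = Z score or B-score, a plate-position-corrected score, falls beyond the plate's 99.7% confidence bounds, in either direction; inactive = both scores lie inside the 99.7% bounds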;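 note: scored against the spread of the other compound wells on the same plate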
Target sequence (Q01959 whole entry, looked up): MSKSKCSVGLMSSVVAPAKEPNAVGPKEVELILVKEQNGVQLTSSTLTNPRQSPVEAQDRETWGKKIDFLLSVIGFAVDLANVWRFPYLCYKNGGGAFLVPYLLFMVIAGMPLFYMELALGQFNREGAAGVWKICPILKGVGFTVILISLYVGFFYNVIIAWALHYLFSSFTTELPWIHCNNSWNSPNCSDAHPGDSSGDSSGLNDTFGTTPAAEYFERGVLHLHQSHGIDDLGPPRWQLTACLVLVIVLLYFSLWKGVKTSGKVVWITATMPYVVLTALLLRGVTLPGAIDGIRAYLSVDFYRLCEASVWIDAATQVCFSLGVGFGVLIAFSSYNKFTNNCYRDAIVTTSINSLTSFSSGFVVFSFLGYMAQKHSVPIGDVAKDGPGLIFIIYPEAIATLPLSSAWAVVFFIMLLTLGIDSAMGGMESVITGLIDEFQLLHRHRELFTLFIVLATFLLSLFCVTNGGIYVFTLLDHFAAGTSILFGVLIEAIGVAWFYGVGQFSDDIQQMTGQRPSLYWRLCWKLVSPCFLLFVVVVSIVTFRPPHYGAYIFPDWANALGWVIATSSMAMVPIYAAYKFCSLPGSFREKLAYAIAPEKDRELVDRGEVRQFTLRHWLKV
Active calls of the source: *; . = no result given. An excerpt weighted towards active compounds, which were near 9.6% of everything screened. Cut-off read from the data, not from the text of the source, unless noted: active = inhibition above about 30%; inactive = the rest.

SMILES	PostGolgi yeast	Cav3 T inh	PostGolgi ctrl	PLAP act	hDAT+cocaine
COc1ccc(-n2c(CCc3ccccc3)nnc2SCC(=O)NCc2ccccc2)cc1	-7	-3.4	12	1.6	0.71
O=C(c1ccccc1)c1ccc(N2CCCC2)cc1	-2	2.1	8	1	-1.1
Oc1c(Cl)cc(Cl)cc1/C=N/c1nccs1	-8	-9.3*	9	1.2	4.4*
Cc1nn(-c2ccccc2)c2c1C(c1ccc(O)c(O)c1)N1C(=N2)C(Nc2ccccc2)=Nc2ccccc21 (stereo not given)	-5	-1.4	51*	1.5	0.86
Cc1cccc(NC(=O)CN2C(=O)COc3ccc(Cl)cc32)c1	.	-3.5	.	0.7	0.96
Cc1ccc(NC(=O)CCSCCC(=O)Nc2ccc(C)c(C)c2)cc1C	-7	-6.8*	-4	1.2	0.37
CCN1CCN(c2ccc(NC(=O)c3cccc(OCc4ccccc4)c3)cc2)CC1	-2	0.98	0	1.2	0.00049
CN(c1ccc(C(=O)N2CCCCC2)cc1)S(=O)(=O)c1ccccc1	-1	0.32	15	1	-0.58
CC(=O)N(CN1C(=O)c2ccc([N+](=O)[O-])cc2C1=O)c1ccc(F)cc1	18	0.8	6	1.2	-0.84
COc1cc2c(cc1OC)C1(NCC2)C(=O)Nc2ccccc21 (stereo not given)	0	-0.45	48*	0.8	0.52
CO/N=C(\c1nonc1N)N1CCN(c2ccc(Cl)cc2[N+](=O)[O-])CC1	-7	.	58*	0.9	.
COc1ccc(C(O)P(=O)(OC2CCCCC2)c2ccc(N(C)C)cc2)cc1OC (stereo not given)	7	.	1	1.5	1
C[C@@H]1C=C(C(=O)NCc2nc3ccccc3[nH]2)O[C@H](OCCCCO)C1	.	0.62	.	.	-0.03
O=c1[nH]c2c(s1)C(c1ccco1)C1C3CCC(C3)C1S2 (stereo not given)	-35	-1.6	15	1.1	-1
CCCC1=C(C(=O)OCC)C(c2cc(Cl)cc(OC)c2OCc2ccccc2)NC(=O)N1 (stereo not given)	2	-2.7	16	1	0.056
Cn1c(=O)[nH]c2sc3c(c2c1=O)CC(C)(C)OC3	-9	0.85	2	0.9	-1.5
Cc1ccc(-c2noc(CN(C(=O)Cc3ccccc3)C(C)C)n2)cc1	-4	-3.4	16	1.6	-0.01
COc1ccc2nc(NC(=O)C(NS(=O)(=O)c3cccc4nsnc34)C(C)C)sc2c1 (stereo not given)	5	.	-2	2.1*	.
COc1cccc(-n2nnnc2SCC(=O)Nc2ccc(C(C)=O)cc2)c1	.	0.11	.	.	1.1
O=C1CCCN1CCCNCC(=O)N1c2ccccc2Sc2ccccc21	1	0.65	-1	1.7	-0.22
O=c1c2ccccc2ncn1-c1ccc(Cl)c(Cl)c1	.	0.53	.	.	-1.1
CCCCc1ccc(NC(=O)CSCc2cc(=O)[nH][nH]2)cc1	10	-0.71	7	2.3*	-0.45
CC(=O)OC1COC(OC2C(O)C(C)OC(OC3C(OC4CCC5(C)C(CCC6(C)C5CC=C5C7CC(C)(C)CCC7(C(=O)O)CCC56C)C4(C)CO)OCC(O)C3O)C2O)C(O)C1OC(C)=O (stereo not given)	.	-5*	.	.	-10*
CCOc1cc(/C=N/NC(N)=S)cc(Br)c1OCc1ccccc1C	3	-0.018	67*	1.2	-0.25
Cc1[nH]nc(SCC(=O)N2CCC(C)CC2)c1[N+](=O)[O-]	5	0.021	12	1.3	0.11
SMILES	PostGolgi yeast	Cav3 T inh	PostGolgi ctrl	PLAP act	hDAT+cocaine
COC(=O)CCC(=O)Nc1nc(-c2ccccc2)cs1	.	-0.34	.	.	1
CC(c1ccc(F)cc1)n1c(-c2ccc3ccccc3n2)n[nH]c1=S (stereo not given)	0	-1.7	36*	1.1	-0.042
O=C(COC(=O)CCC(=O)c1cccs1)Nc1ccc(S(=O)(=O)N2CCOCC2)cc1	-5	0.085	41*	1.5	0.043
CCC(=O)Nc1nnc(C(C)(C)C)s1	5	1.5	11	0.9	-0.92
CCN(c1ccc(NC(=O)COC(=O)c2ccc3ccccc3n2)cc1)C(C)C	5	0.023	0	1	-2.8*
CC(C)(C)C(=O)c1sc2nc(-c3cccs3)cc(C(F)(F)F)c2c1N	-4	-8.3*	7	0.9	-0.94
Cc1ccc2nc(NC(=O)C3CCCN(S(=O)(=O)c4cnc[nH]4)C3)sc2c1 (stereo not given)	0	-0.012	-5	1.8	0.037
Cc1ccc2cc(C#N)c(N3CCCC3)nc2c1C	-1	.	47*	0.8	.
C/C(=N/NC(=O)c1ccoc1C)C12CC3CC(CC(C3)C1)C2	8	-2.4	16	1.1	-0.00061
CCCC1(C(=O)OCC)NC(c2ccc(OC)cc2OC)C2C(=O)N(c3ccc4c(c3)OCCO4)C(=O)C21 (stereo not given)	.	.	.	.	0.4
CCC(C)(C)NC(=O)C(c1ccc(OC)cc1)N(Cc1ccco1)C(=O)CCC(=O)Nc1cc(C)on1 (stereo not given)	.	-0.0063	.	.	-0.017
Cc1ccc2[nH]c3c(c2c1)CCc1cn[nH]c1-3	-3	.	63*	1	.
COc1ccc(N(C(=O)Cn2nnc3ccccc32)C(C(=O)NCc2ccco2)c2ccc(C)o2)cc1 (stereo not given)	2	-0.77	-2	1.6	3.1*
Cc1c(NS(=O)(=O)c2ccc3c(c2)CCN3C(=O)C2CC2)c(=O)n(-c2ccccc2)n1C	11	0.35	-2	1.1	1.3
COc1ccccc1CN1C(=O)CN(C2CCCCCC2)C(=O)C1c1ccc(F)cc1 (stereo not given)	-1	-3.4	49*	0.9	0.46
O=C(COC(=O)c1cccc(S(=O)(=O)N2CCc3ccccc3C2)c1)NCc1ccco1	-5	.	43*	0.9	0.17
O=C(OCC(=O)N1N=C(c2ccc(Cl)cc2)CC1c1ccco1)c1ccccc1O (stereo not given)	-6	-4.7*	22	1.8	-1
O=C(CCN1C(=O)C2C3C=CC(C3)C2C1=O)NCCN1CCCc2ccccc21 (stereo not given)	-2	0.62	39*	0.9	-0.11
COc1ccc(-c2oc(/N=C/N3CCOCC3)c(C#N)c2-c2ccc(OC)cc2)cc1	10	-3.9	9	1.6	2
CCOC(=O)C1CCN(Cc2cnc(Oc3ccc(C(C)(C)C)cc3)s2)CC1	5	-0.58	17	1.3	0.97
O=C(Cc1ccccc1)N/N=C\c1ccc(Br)o1	2	0.058	0	0.9	-0.0048
CN(CC(=O)Nc1ccc(C#N)cc1)Cc1ccc(Cl)c(Cl)c1	4	-6.6*	34*	0.9	-0.19
C=CCc1c(C)nc(SC)nc1Nc1ccc(C(C)=O)cc1	6	0.088	31*	1.6	1.3
Cc1ccc(N2CCN(CC(O)COC3CCCCC3)CC2)cc1 (stereo not given)	10	-1.7	19	1.3	-1.5
